According to PubChem BioAssay AID485317 (Broad Institute, 2010):
The campaign covered roughly 290,000 compounds. About 11,000 (3.8%) were called active.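 The calls were made as follows: active = mean replicate inhibition above about 79%, with every replicate also reaching it (limit read from the data); inconclusive = only one of the two criteria met; inactive = mean below limit and not every replicate reaching it.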 Shown is part of a subset that was picked to be rich in actives.

target: FAD-linked sulfhydryl oxidase ALR (Homo sapiens) (UniProt P55789); assay: ALR-catalysed DTT oxidation blockers – biochemical, H2O2 detection, HRP-luminol luminescence, single point, primary screen (AID 485317); settings: purified ALR, active compounds read high, concentration not given here
Sequence (P55789 whole entry, looked up): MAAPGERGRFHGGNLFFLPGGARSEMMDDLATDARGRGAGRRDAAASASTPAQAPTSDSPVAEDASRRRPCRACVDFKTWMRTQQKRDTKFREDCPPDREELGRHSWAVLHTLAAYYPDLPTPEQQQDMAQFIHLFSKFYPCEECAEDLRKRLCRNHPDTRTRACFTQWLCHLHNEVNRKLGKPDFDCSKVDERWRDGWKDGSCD

Row | SMILES | inhibition
1 | COc1ccc(C2(O)C(=O)Nc3ccccc32)cc1 (stereo not given) | -1.7% (inactive)
2 | O=C(CNCCC1=CCCCC1)Nc1ccccc1N1CCCCCC1 | 19.2% (inactive)
3 | Cc1cccc(NC(=O)c2sc(-c3ccccc3)nc2-c2ccc([N+](=O)[O-])cc2)c1 | -3.26% (inactive)
4 | COc1ccc(C(c2nnnn2Cc2cccs2)N2CCN(c3ccccc3)CC2)cc1OC (stereo not given) | 8.5% (inactive)
5 | Cc1ccc(CNC(=O)c2cccc3c2C(=O)c2ccc(N4CCC(C)CC4)cc2S3(=O)=O)cc1 | 3.52% (inactive)
6 | COc1ccc(C(=O)COC(=O)c2c(C)noc2C)cc1Cl | 1.08% (inactive)
7 | c1nnc2c3c4c(sc3ncn12)CCC4 | 45.2% (inactive)
8 | COC(=O)c1c(-c2ccc(C)cc2)csc1N | 97.8% (active)
9 | O=C(CSc1ccc(-c2ccco2)nn1)NCc1ccc2c(c1)OCO2 | 3.65% (inactive)
10 | CC1O[C@@H](OC2C(O)C(C)O[C@H](OC(=O)[C@]34CCC(C)(C)C[C@H]3C3=CCC5[C@@]6(C)CC(O)C(O[C@@H]7OC(CO)C(O)[C@@H](O)[C@@H]7O)[C@@](C)(C(=O)O)C6CC[C@@]5(C)[C@]3(CO)CC4)C2O[C@H]2OC(C)[C@@H](O[C@@H]3OCC(O[C@@H]4OC(CO)C(O)[C@H](O)C4O)[C@@H](O)[C@@H]3O)[C@H](O)C2O)C(O)C(O)C1O (stereo not given in full) | 22.9% (inactive)
11 | CCN1C(=O)[C@H]2[C@@H](c3ccc(-c4ccc(OC)cc4)cc3)N[C@@](Cc3ccccc3)(C(=O)OC)[C@H]2C1=O | 3.62% (inactive)
12 | CC1(c2ccccc2)NC(=O)N(CC(=O)Nc2cc(Cl)ccc2N2CCOCC2)C1=O (stereo not given) | 13.2% (inactive)
13 | Cc1ccc(N=C2NC(=O)/C(=C/C=C/c3ccco3)S2)cc1C | 88.6% (active)
14 | O=C(CN1C(=O)NC2(CCOc3ccccc32)C1=O)Nc1cccc([N+](=O)[O-])c1 (stereo not given) | 13.9% (inactive)
15 | CSCC[C@H](NC(=O)N1CCn2c1nc1ccccc12)C(=O)NC1CCCCC1 | 98.2% (active)
16 | COC(=O)c1c(-c2ccsc2)oc2ccc(-c3cc(OC)c(OC)c(OC)c3)cc12 | -1.82% (inactive)
17 | CC1(C)O[C@@H]2[C@H](O1)[C@@H](COS(=O)(=O)O)O[C@H]2n1ccc(=O)[nH]c1=O | -0.754% (inactive)
18 | CCn1c2ccccc2c2cc(NC(=O)C/C(C)=N/NC(=O)c3ccccc3N)ccc21 | -1.26% (inactive)
19 | OC(COCC1COc2ccccc2O1)CN1CCN(c2ccc(F)cc2)CC1 (stereo not given) | 81.2% (active)
20 | Cc1cc(C(=O)CSc2nc(N)cc(=O)[nH]2)c(C)n1CCc1ccc(Cl)cc1 | 3.32% (inactive)

Row | SMILES | inhibition
21 | COc1ccc(Br)cc1/C=N/Nc1ccc(Cl)c(C(=O)O)c1 | 96.9% (active)
22 | COc1ncnc2c1N=C1CC(C)(C)CC(N)=C1S2 | 99% (active)
23 | COc1ccc(/C=N/NC(=O)c2ccncc2)cc1CN1CCCc2ccccc21 | 93.5% (active)
24 | COc1ccccc1C(=O)NCCC(=O)NC(C)CCc1ccccc1 (stereo not given) | -10.1% (inactive)
25 | C[C@@H]1CN([C@@H](C)CO)C(=O)c2cc(NC(=O)C3CC3)ccc2O[C@H]1CN(C)C | 1.71% (inactive)
26 | COc1ccc(S(=O)(=O)Nc2c(C)n(C)n(-c3ccccc3)c2=O)cc1 | -9.38% (inactive)
27 | COc1ccc(Oc2cn[nH]c2-c2ccc(OC)cc2O)cc1 | 97.1% (active)
28 | COc1ccc(NC(=O)Nc2ccc3c(c2)C(=O)N([C@H](C)CO)C[C@H](C)[C@@H](CN(C)C(=O)Nc2ccc4c(c2)OCO4)O3)cc1 | -7.46% (inactive)
29 | CC1CCN(C2=NC(=O)/C(=C/c3cn[nH]c3-c3ccccc3)S2)CC1 | 28.2% (inactive)
30 | COc1ccc(NC(=O)CN(C)C(=O)c2ccc(NC3CC3)c([N+](=O)[O-])c2)cc1 | 9.73% (inactive)
31 | Cc1nn(-c2ccccn2)c2c1C(c1ccncc1)C1=C(CC(C)(C)CC1=O)N2 (stereo not given) | 16% (inactive)
32 | COc1ccc(-n2c(-c3ccc(OC)c(OC)c3)n[nH]c2=S)cc1 | 94% (active)
33 | Cc1cc(C(=O)CC#N)c(C)n1-c1c(C)n(C)n(-c2ccccc2)c1=O | 14.7% (inactive)
34 | CCCc1cc(=O)[nH]c(SCC(=O)c2cc(C)n(CCC)c2C)n1 | 96% (active)
35 | COc1cc(OC)cc(C(=O)N[C@H](C(=O)NNC(=O)c2ccc(Br)cc2)C(C)C)c1 | -9.81% (inactive)
36 | COC(=O)c1cccc(NC(=O)CSc2nc(C)cc(=O)[nH]2)c1 | 98.5% (active)
37 | CC(OC(=O)c1ccc([N+](=O)[O-])cc1)C(=O)NCC1CCCCC1 (stereo not given) | -1.04% (inactive)
38 | O=C(NNc1ccccn1)c1ccc(Cl)nc1 | 91.6% (active)
39 | O=C(CN1C2=NCCN2c2ccccc21)c1cccs1 | 17.3% (inactive)
40 | Cc1cc(C(=O)CC#N)c(C)n1CC(F)(F)F | 94.8% (active)

Row | SMILES | inhibition
41 | COc1ccccc1-c1oc2ccccc2c1C#CCCCCO | -1.62% (inactive)
42 | O=C(NCc1cccc(Cl)c1)C1CCC(=O)N(C2CC2)C1 (stereo not given) | -4.45% (inactive)
43 | CCCCCNC(=O)C1c2ccccc2Oc2ccccc21 | -7.1% (inactive)
44 | CSc1ncccc1C(=O)Nc1ccc2c(c1)OCO2 | -7.77% (inactive)
45 | CCC(CC)c1nnc(NC(=O)C2=COCCO2)s1 | 2.79% (inactive)
46 | COc1ccc(CNC(=O)COC(=O)C(CCSC)N2C(=O)c3ccccc3C2=O)cc1 (stereo not given) | -2.44% (inactive)
47 | COC(=O)CN1C(=S)N(c2ccccc2)C(=O)C1CC(=O)Nc1ccc(Cl)cc1 (stereo not given) | 1.89% (inactive)
48 | Brc1ccc(CN2CC[C@H]3C=CCc4cccc(c43)C2)cc1 | -17.1% (inactive)
49 | Cn1cc(CCC(=O)N2CCCC(C(=O)c3ccc(C(C)(C)C)cc3)C2)cn1 (stereo not given) | -21% (inactive)
50 | NC(=O)c1ccccc1NC(=O)c1ccccc1F | 0.399% (inactive)
51 | O=C(CNC(=O)c1ccccc1F)OCC(=O)c1c[nH]c2ccccc12 | -4.95% (inactive)
52 | C=CCC[C@@H](Cc1ccc(F)cc1)C(=O)OC[C@@H](C)NC(=O)[C@H](CC=C)CC(=O)N(CCO)Cc1ccccc1 | -10.3% (inactive)
53 | O=C(Nc1cc(S(=O)(=O)Nc2ccc(Cl)cc2)ccc1O)c1ccc(F)cc1F | -4.12% (inactive)
54 | CCN(CC(=O)Nc1cccc(S(=O)(=O)N2CCCCC2)c1)Cc1ccccc1 | -23.2% (inactive)
55 | COc1cccc(CNC(C)C(=O)Nc2ccc(S(=O)(=O)N3CCCC3)cc2)c1 (stereo not given) | -0.631% (inactive)
56 | Cc1ccc(Cn2c(SCC(=O)N/N=C/c3ccccc3OCC(=O)O)nc3ccccc32)cc1 | -5.09% (inactive)
57 | COc1ccc(-c2sc3ccc(OC)cc3c2C#Cc2ccccn2)cc1 | 0.498% (inactive)
58 | Cc1ccccc1-n1c(C)cc(/C=C2\NC(=O)NC2=O)c1C | -11.5% (inactive)
59 | Cc1cc(NC(=O)C(C)SCC(=O)Nc2ccccc2N2CCCCC2)no1 (stereo not given) | 2.47% (inactive)
60 | N#Cc1cc([N+](=O)[O-])ccc1NC(=O)COC(=O)c1cnccn1 | -7.67% (inactive)
